Bioassay records from PubChem BioAssay.
Gal4-VP16 FLuc: Gal4-VP16 reporter inhibition counter-screen; Drosophila S2 Gal4-VP16 UAS-luciferase, luminescence, 20 h; Potency, µM (highest dose often 53.6 µM), most hits filed as inhibitors; 310,000 compounds, 3.5% hits;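 further: Gal4-VP16 expression switched on by copper sulfate through the metallothionein promoter; nearly all actives have a fitted effect of over 50% in size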
KB-V1 cytotox: KB-V1 MDR subline cytotoxicity; KB-V1 MDR cells viability, CellTiter-Glo, 72 h; Potency, µM (doses to about 46.1 µM), actives largely listed as cytotoxic; 400,000 compounds, 3.4% hits; AID 1347076; further: nearly all actives have a fitted effect of over 60% in size
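Cytotoxicity toward P-gp-expressing KB-V1 cells was determined as loss of CellTiter-Glo luminescence after 72 h at 37 degrees C. Compounds were tested in quantitative HTS format across a concentration range, with curves fitted to normalized data.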
MCF10A rereplic: DNA re-replication induction in MCF 10a cells; MCF 10A DNA re-replication, Hoechst nuclear intensity, 48 h; Potency, µM (highest dose often 46.1 µM), most hits filed as activators; 350,000 compounds, 2.9% hits; AID 624296; further: nearly all actives have a fitted effect of over 50% in size
RORgamma inh: blocks mouse ROR gamma transcriptional activity. P51450. Drosophila S2 Gal4-RORgamma UAS-luciferase reporter, 20 h. Potency, µM (titrated, usually from 53.6 µM), most hits filed as inhibitors. 310,000 compounds, 5.4% hits; further: nearly all actives have a fitted effect of over 60% in size
Target sequence (P51450 whole entry, looked up, the tested form may be a part): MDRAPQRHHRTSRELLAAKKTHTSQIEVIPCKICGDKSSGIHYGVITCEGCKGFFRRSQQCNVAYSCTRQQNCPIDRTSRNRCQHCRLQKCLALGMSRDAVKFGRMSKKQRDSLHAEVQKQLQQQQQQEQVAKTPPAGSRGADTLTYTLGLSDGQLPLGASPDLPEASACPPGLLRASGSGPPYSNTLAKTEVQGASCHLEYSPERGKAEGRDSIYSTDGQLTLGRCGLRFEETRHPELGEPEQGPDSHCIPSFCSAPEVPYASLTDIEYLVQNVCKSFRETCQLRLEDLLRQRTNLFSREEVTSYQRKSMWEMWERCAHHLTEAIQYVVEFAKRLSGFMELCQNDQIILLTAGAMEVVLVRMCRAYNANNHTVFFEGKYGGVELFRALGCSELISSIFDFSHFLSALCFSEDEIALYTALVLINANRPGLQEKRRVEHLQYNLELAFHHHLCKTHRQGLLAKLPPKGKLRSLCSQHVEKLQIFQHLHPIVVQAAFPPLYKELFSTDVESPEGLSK
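Stable Schneider cell line, Gal4 DNA-binding domain fused to ROR gamma, UAS-luciferase. Cmpd 1 hr RT → CuSO4 700 uM final → 20 hr RT → luciferase reagent 10 min → luminescence.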
KB-3-1 tox: kills parental KB-3-1 adenocarcinoma cells; AID 1347075; 400,000 compounds, 1.4% hits; Potency, µM (top dose mostly 46.1 µM), usual class: cytotoxic; KB-3-1 viability, CellTiter-Glo ATP luminescence, 72 h; further: nearly all actives have a fitted effect of over 60% in size
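Luminescent ATP read-out (CellTiter-Glo) measures survival of drug-naive KB-3-1 cells after 72 h compound exposure at 37 °C. Titration series was screened from lowest to highest concentration, with DMSO vehicle plates as background controls.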
SW480 rerep: DNA re-replication induction in SW480 cells; AID 624297; SW480 DNA re-replication, Hoechst DNA content imaging, 48 h; 340,000 compounds, 1.8% hits; Potency, µM (doses to about 46.1 µM), actives largely listed as activators; further: nearly all actives have a fitted effect of over 55% in size
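Treated cells incubate 48 hr (37 C, 5% CO2), are stained 40 min with Hoechst, and nuclear fluorescence is enumerated; a rise in nuclei with high DNA signal marks re-replication.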
A number is an active result; i = inactive; ? = inconclusive; nt = not tested or not shown; [ ] = another dose, or the depositor's remark. Hits are enriched below; roughly 10% of the tested compounds scored in any of these assays. The call rests on the fitted dose curve; in most records, active means well fitted curve in the direction sought with a large enough effect; inconclusive means small, poorly fitted or top-dose-only effect, or another doubt; inactive means no such curve, though single readings can be large; an effect the other way counts as inactive or inconclusive.

SMILES	Gal4-VP16 FLuc	KB-V1 cytotox	MCF10A rereplic	RORgamma inh	KB-3-1 tox	SW480 rerep
O=C(Cc1cccc2ccccc12)Nc1ccc(OC(F)F)c(Cl)c1	i	21µM	i	?	?	i
CC(Oc1ccccc1)C(=O)Nc1c(C(=O)Nc2cccc(F)c2)oc2ccccc12 (configuration not stated)	nt	i	nt	nt	?	nt
Cc1ccc(C)c2c1c1ccccc1n2C	i	i	i	i	i	i
C/C(=N\Nc1nc(N2CCCCCC2)nc(N2CCCCCC2)n1)c1ccccc1	i	i	i	3.2µM	i	i
CCS(=O)(=O)c1ccc(N=Nc2ccc(O)c3ncccc23)c(OC)c1	15.8µM	?	?	7.08µM	14.6µM	4.61µM
Nc1c(C(=O)NCc2ccco2)c2nc3ccccc3nc2n1CCc1ccc(F)cc1	?	16µM	?	i	i	5.8µM
CN(Cc1cnc2nc(N)nc(N)c2n1)c1ccc(C(=O)NC(CCC(=O)O)C(=O)O)cc1 (configuration not stated)	i	?	i	i	0.0052µM	i
CCC(C)(C)NC(=S)Nc1ccccc1C	11µM	i	?	4µM	i	i
CN(C)S(=O)(=O)c1cccc(NC(=O)c2cc(-c3cccs3)nn2-c2cccc(Cl)c2)c1	i	2.31µM	i	i	9.2µM	i
CC1CC(C)CN(C(C(=O)NC2CCCCC2)c2cc3ccccc3o2)C1 (configuration not stated)	nt	i	nt	nt	i	nt
CC1(C)C2CCC1(CS(=O)(=O)Nc1ccc(S(=O)(=O)N3CCCCC3)cc1)C(=O)C2 (configuration not stated)	i	25.9µM	i	?	i	?
COc1ccc(NC(=O)CCNC(=O)Cn2cnc3sc4c(c3c2=O)CCCC4)c(OC)c1	i	i	i	i	i	i
CCC(/C=C1\Sc2ccc(OC)cc2N1CC)=C\c1sc2ccc(OC)cc2[n+]1CCCS(=O)(=O)[O-]	?	i	i	i	?	i
O=C1C=C(c2ccc3ccccc3c2)C[C@@H](c2ccc(Cl)cc2)C1	nt	?	i	nt	?	i
COc1ccc(C=NNC(=S)NC23CC4CC(CC(C4)C2)C3)cc1OC	nt	2.9µM	9.2µM	nt	?	?
COc1cc(-c2noc(-c3ccc(NCc4ccco4)c([N+](=O)[O-])c3)n2)cc(OC)c1OC	nt	i	nt	nt	i	nt
C=CCN(CC=C)S(=O)(=O)c1ccc2nc(NC(=O)C(C)C)sc2c1	i	?	8.2µM	i	3.66µM	?
CC(C)(C)c1ccc(C(=O)NNC(=O)c2cccc(Br)c2)cc1	?	i	12µM	?	i	?
Cc1occc1C(=O)N/N=C/c1ccc(Br)s1	10µM	i	i	6.31µM	i	i
CCn1c(=O)c2cc(S(=O)(=O)NCc3ccccc3)ccc2n(CC)c1=O	i	15µM	i	i	i	i
C[C@@H](CN(C)C)CN1c2ccccc2CCc2ccccc21	i	nt	i	i[2.98 µM]	nt	i
Cc1c(C)n(Cc2ccccc2)c2ncnc(NN)c12	16µM	i	i	?	i	i
N#C/C(=C\c1c(Oc2ccccc2Cl)nc2ccccn2c1=O)C(=O)NC1CCS(=O)(=O)C1 (configuration not stated)	i	?	?	i	i	?
COC(=O)N/N=C1\CCCc2ccccc21	i	i	i	i	i	i
CC(C)Cn1c(N)c(C(=O)COC(=O)CC23CC4CC(CC(C4)C2)C3)c(=O)n(C)c1=O	?	?	11.6µM	i	?	i
SMILES	Gal4-VP16 FLuc	KB-V1 cytotox	MCF10A rereplic	RORgamma inh	KB-3-1 tox	SW480 rerep
O=C(COc1ccccc1F)Nc1c2c(nn1-c1ccccc1)CS(=O)(=O)C2	i	i	i	i	i	i
CCOC(=O)c1c(-c2ccccc2)csc1NC(=O)CSc1nnc(C)s1	?	?	?	?	?	i
CCCN1CC(CSC)C[C@H]2c3cccc4[nH]cc(c34)C[C@H]21 (some centres not stated)	i	nt	nt	i	nt	nt
O=C(NC(=S)NCc1cccnc1)c1cc2ccccc2o1	i	i	?	12.6µM	i	i
COc1cccc(Cc2n[nH]c(=S)n2Cc2ccco2)c1	i	i	i	3.5µM	i	i
Cc1cccc(C)c1OCc1nc2ccccc2c(=O)n1/N=C/c1c[nH]c2ccccc12	i	?	i	?	?	i
Cc1ccccc1OCC(=O)N1CCCc2ccccc21	i	i	i	i	i	i
CCOc1ccc(S(=O)(=O)Nc2cccc(C(=O)N3CCN(c4ccccc4O)CC3)c2)cc1	nt	20.6µM	?	nt	i	i
Oc1ccc(-c2nc(=S)[nH][nH]2)cc1	i	i	i	?	i	i
COc1ccc2nc(C)cc(Nc3ccccc3O)c2c1	i	?	i	i	i	i
COc1ccc(NC(=O)Cn2c(=O)oc3cc(S(=O)(=O)NCc4ccccc4)ccc32)c(OC)c1	nt	i	nt	nt	?	nt
COC(=O)[C@@]1(Cc2ccccc2-c2ccco2)C=C[C@H](C)[C@@H](c2ccccc2)N1C(=O)C(F)(F)F	i	nt	nt	?	nt	nt
CCOC(=O)[C@]12CCC=C1N(Cc1cccc3ccccc13)C(=O)[C@H](CC(=O)NCC13CC4CC(CC(C4)C1)C3)C2	nt	?	nt	nt	i	nt
O=C(Nc1cccc2c1CCCC2)c1cc([N+](=O)[O-])ccc1Cl	i	?	?	i	23.1µM	i[9.22 µM]
O=C(COc1ccccc1F)c1ccc(O)cc1O	?	?	i	3.2µM	i	i
CCc1cccc(C)c1NC(=O)c1ccc(CN2CCc3ccccc3C2)cc1	i	?	i	i	i	i
CCCN1CCN(C(=S)Nc2ccc3nc(N4CCN(CC)CC4)cc(C)c3c2)CC1	i	i	18µM	i	i	?
C=CCNC(=S)NNC(=O)c1cccc2ccccc12	i	i	i	1.12µM	i	i
Cc1ccc(/C(N)=N/OC(=O)CCc2ccccc2)cc1	i	i	7.3µM	i	i	i
Cc1ccc(-c2noc(CCC(=O)N3CCCc4ccccc43)n2)cc1	i	23.1µM	i	i	i	i
O=C(Cn1c(=O)n(-c2ccccc2)c(=O)c2ccc(C(=O)NCc3ccc4c(c3)OCO4)cc21)Nc1ccc(Br)cc1F	nt	i	nt	nt	i	nt
S=C1NCCc2ccccc2C1c1ccccc1 (configuration not stated)	0.159µM	i	i	0.224µM	i	i
N=c1c(C(=O)NCC2CCCO2)cc2c(=O)n3ccccc3nc2n1C1CCCCC1 (configuration not stated)	i	i	15µM	i	i	?
CN(C)S(=O)(=O)c1ccc(-c2csc(N/N=C/c3ccc(O)cc3)n2)cc1	?	15µM	?	i	21µM	i
CCc1ccccc1NC(=S)/N=C(\N)Nc1nc(C)c2cc(C)ccc2n1	3.2µM	6.5µM	?	2.8µM	?	21µM
COc1cc(SC)ccc1C(=O)NCCOc1c(C)cc(C)cc1C	i	20.6µM	i	i	?	i
COc1cc2oc(-c3ccc(O)cc3)cc(=O)c2c(O)c1OC	i	?	i	i	?	i
COc1cc2nc(=S)n3[nH]c(COc4ccccc4C)nc3c2cc1OC	0.398µM	0.92µM	i	0.199µM	?	i
